Screening data: PubChem BioAssay, National Center for Advancing Translational Sciences (NCATS)
A selection: hits, their analogues and other compounds. The true share with any hit is near 6.7%.
SW480 rereplic: inducers of DNA re-replication in SW480 colon cancer cells | AID 624297 | Potency, µM (top dose mostly 46.1 µM), for inactives: top-dose re-replication activation, hits mostly activators | SW480 DNA re-replication, Hoechst DNA content imaging, 48 h | 340,000 compounds, 1.8% hits; note: % of control where 0% means no effect; nearly all actives have a fitted effect of over 55% in size
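Image-based DNA-content assay: after two days of treatment, nuclei were labelled with the DNA dye Hoechst and imaged, and hits were compounds raising the count of nuclei showing high fluorescence intensity.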
MCF10A rerep: inducers of DNA re-replication in MCF 10A breast cells. MCF 10A DNA re-replication, Hoechst nuclear intensity, 48 h. Potency, µM (highest dose often 46.1 µM), for inactives: at the top dose activity, positive = re-replication, usual class: activators. 350,000 compounds, 2.9% hits. AID 624296; note: % of control where 0% means no effect; nearly all actives have a fitted effect of over 50% in size
KB-V1 cytotox: KB-V1 MDR subline cytotoxicity; 400,000 compounds, 3.4% hits; AID 1347076; KB-V1 MDR cells viability, CellTiter-Glo, 72 h; Potency, µM (top dose mostly 46.1 µM), usual class: cytotoxic; note: % is set by controls: 0 for no effect and ±100 for the full control effect; nearly all actives have a fitted effect of over 60% in size
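In this primary screen, KB-V1 cells overexpressing P-gp are incubated with library compounds (lowest to highest concentration) for 72 h at 37 degrees C before a luminescent ATP viability read.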
PINK1 expr mod: changes PINK1 expression; PINK1 immunofluorescence, high-content cytometry, 24 h; Potency, µM (series often up to 76.6 µM), for inactives: top-dose activation (PINK1 increase), usual class: activators; 410,000 compounds, 0.2% hits; AID 624263; active = well fitted activation curve with a large enough effect; inconclusive = small, poorly fitted or top-dose-only effect; cell line not stated here; note: % of control where 0% means no effect; nearly all actives have a fitted effect of over 65% in size
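Stable cell line, 250 cells/well, 12 h attachment; compounds pinned at 5 concentrations, 24 h; CCCP control. Fixed with nuclear dye, primary antibodies 12 h at 10 degrees C, secondary plus cell stain; laser-scanning cytometer read.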
KB-3-1 tox: kills parental KB-3-1 adenocarcinoma cells | KB-3-1 viability, CellTiter-Glo ATP luminescence, 72 h | Potency, µM (top dose mostly 46.1 µM), most hits filed as cytotoxic | 400,000 compounds, 1.4% hits; note: % is set by controls: 0 for no effect and ±100 for the full control effect; nearly all actives have a fitted effect of over 60% in size
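Here the drug-naive KB-3-1 line serves as comparator for MDR sub-line selectivity; cells received compound titrations, 72 h at 37 °C, then CellTiter-Glo readout.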
* = called active by the depositor; i = inactive; ? = inconclusive; · = no result given; [ ] = dose if it differs, or a comment. Unless noted, calls come from the whole dose curve; as a rule, active = well fitted curve in the direction sought with a large enough effect; inconclusive = small, poorly fitted or top-dose-only effect, or another doubt; inactive = no such curve, though single readings can be large; an effect the other way counts as inactive or inconclusive. Potency is the fitted concentration of half-maximal effect.

SMILES	SW480 rereplic	MCF10A rerep	KB-V1 cytotox	PINK1 expr mod	KB-3-1 tox
Cc1ccc2cccc(NC(=O)c3ccc(-c4cccc(Cl)c4)o3)c2n1	·	·	i	-2.4%	i
Cc1onc(-c2ccccc2Cl)c1C(=O)N1CCN(c2cccc(Cl)c2)CC1	7.31µM*	?	1.3µM*	11.8%	2.31µM*
Cc1cccc(C(C)C)c1NC(=O)c1ccc2c(c1)CCCN2S(C)(=O)=O	·	·	i	1.0%	i
COc1ccc2sc(N(CCCN(C)C)C(=O)c3ccc(S(=O)(=O)N4CCCc5ccccc54)cc3)nc2c1	?	?	20.6µM*	-2.5%	i
COc1cccc(NC(=O)[C@@H]2CCCN2C(=O)C2CCN(S(=O)(=O)c3ccc(C)cc3)CC2)c1	15.8%	7.6%	18.4µM*	30.1%[38.3 µM]	i
Cc1ccc(S(=O)(=O)N2CCN(c3nc(N(C)c4cc(Cl)ccc4O)nc4ccccc34)CC2)cc1	·	·	·	0.3%	·
Cc1cc(C(=O)CSc2n[nH]c(N)n2)c(C)n1-c1ccccc1	8.0%	?	i	0.7%[38.3 µM]	i
Cc1c(C(=O)N(CCO)C(C)C)cnn1-c1ncc2c(n1)-c1ccccc1CCC2	·	·	·	-0.4%	·
COc1cc(NC(=O)CN2C(=O)C(c3ccc(C)cc3)=NC23CCCCCC3)cc(OC)c1	·	·	·	1.2%	·
O=C(/C=C/c1ccccc1)c1ccccn1	?	18.4µM*	i	24.7%	i
O=C(COC(=O)/C=C/c1ccc(Cl)cc1)Nc1ccccc1	2.3%	-8.5%	i	0.5%	i
Cc1ccc(S(=O)(=O)CCC(=O)c2ccc(O)cc2O)cc1	?	18.4µM*	i	7.6%	?
CCOC(=O)C1CCCN(C(=O)C2CCN(S(=O)(=O)c3cccs3)CC2)C1 (configuration not stated)	0.5%	-1.7%	i	-0.6%[38.3 µM]	20.6µM*
CN1OC[C@@H]2CN(S(=O)(=O)c3cccc(C(F)(F)F)c3)[C@H](c3ccc(N4CCCCC4)cc3)C[C@@H]21	·	·	i	5.1%	i
Cc1cc(-n2ccnc(NCCc3ccc(S(N)(=O)=O)cc3)c2=O)ccc1Br	·	·	i	0.1%	i
COc1ccc(CCNC(=O)COc2ccc(S(=O)(=O)NC3CCCCC3)cc2Cl)cc1OC	14.9%	-0.4%	10.3µM*	4.0%	?
COc1ccc(-c2csc3ncnc(N4CCN(c5ccccc5[N+](=O)[O-])CC4)c23)cc1	?	16.4µM*	·	0.8%	·
COc1cc(C(=O)Nc2nc(C)c(Cc3ccc4c(c3)OCO4)s2)cc(OC)c1OC	5.8µM*	2.59µM*	1.46µM*	4.6%	i
O=C(CSc1ncc(C(F)(F)F)cc1Cl)N1CCN(S(=O)(=O)c2ccc3ccccc3c2)CC1	5.5%	17.8%	5.8µM*	0.0%[38.3 µM]	i
CCC(=O)Nc1ccc(N2CCN(C(=O)c3ccccc3C)CC2)cc1	1.8%	4.9%	i	8.7%[38.3 µM]	i
CC(=O)NCCNc1nc(-c2cccc(NS(C)(=O)=O)c2)nc2ccccc12	·	·	·	2.2%	·
COc1cccc(/C=C(/C(=O)OCC(=O)NC2CCCC(C)C2C)c2ccccc2)c1 (configuration not stated)	-16.2%	18.4µM*	i	?	i
Cc1ccnc(NS(=O)(=O)c2ccc(NC(=O)c3cc(=O)c4ccc(C)c(C)c4o3)cc2)n1	·	·	i	1.6%	i
Cc1ccc(Cc2c(C3CCCCC3)nc3cc(C)c(Br)c(C)n23)cc1	·	·	?	3.5%	i
Cc1ccccc1C(=O)N1CCN(c2ccc(NC(=O)c3ccc4c(c3)OCCO4)cc2)CC1	-8.1%	16.4µM*	8.2µM*	-0.5%	?
COc1ncnc2sc(-c3ccccc3)cc12	2.1%	-1.5%	?	-3.8%[38.3 µM]	i
O=C(CN1C(=O)NC2(CCCCC2)C1=O)N1CCN(c2ncccn2)CC1	-7.4%	-3.9%	i	2.1%	i
